Shiga inhibitor = A qHTS for Small Molecule Inhibitors of Shiga Toxin; inhibition, % at 38.7 µM; 9.2% of 290,000 active; Vero cells, Shiga toxin protein synthesis inhibition reporter; in the data active means inhibition mostly above about 28%, no sharp cut-off; inactive means mostly below about 43%; further: 0% is about no effect
Cycloheximide cs = Cycloheximide Counterscreen for Small Molecule Inhibitors of Shiga Toxin; 12% of 300,000 active; max response, %; cell reporter, cycloheximide protein synthesis inhibition counterscreen; AID 2314, 2010; in the data active means max response mostly above about 13%, no sharp cut-off; inactive means mostly below about 14%; further: read at 38.3 µM for the half of the compounds with a filed dose; 0% is about no effect
LmPK inh = qHTS Assay for Inhibitors of Leishmania Mexicana Pyruvate Kinase (LmPK) | purified LmPK, Kinase-Glo ATP luminescence, 1 h | Potency, µM (highest dose often 57.5 µM), without a hit: at the top dose activity change, negative = inhibition, most hits filed as inhibitors | 0.37% of 290,000 active | AID 1721, 2009; further: potency means the concentration at half of the fitted maximal effect; on the % scale 0 is the no-effect control and ±100 the full control effect
Target sequence (Q27686 whole entry, looked up): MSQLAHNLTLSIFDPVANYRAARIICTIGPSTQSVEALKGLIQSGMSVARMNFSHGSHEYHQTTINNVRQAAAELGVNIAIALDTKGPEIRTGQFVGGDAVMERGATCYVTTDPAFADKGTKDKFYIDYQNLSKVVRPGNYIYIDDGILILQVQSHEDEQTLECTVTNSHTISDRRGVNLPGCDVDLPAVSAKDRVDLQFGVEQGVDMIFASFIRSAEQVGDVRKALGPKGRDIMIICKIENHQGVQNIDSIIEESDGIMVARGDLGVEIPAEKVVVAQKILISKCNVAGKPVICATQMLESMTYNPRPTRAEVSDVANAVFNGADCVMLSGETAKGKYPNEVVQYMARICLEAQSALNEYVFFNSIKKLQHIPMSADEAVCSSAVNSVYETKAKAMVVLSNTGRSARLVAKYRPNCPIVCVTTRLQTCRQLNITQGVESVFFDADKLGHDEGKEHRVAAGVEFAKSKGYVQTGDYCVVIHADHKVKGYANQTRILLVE
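Kinase-Glo luminescence read after 1 h RT reaction of 0.1 nM LmPK with 0.5 mM PEP and 0.1 mM ADP. Activity scaled between uninhibited and enzyme-free controls.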
TbPYK inhibitor = qHTS of Trypanosoma Brucei Inhibitors; pyruvate kinase (Trypanosoma brucei), Q57TT1; TbPYK enzyme, Kinase-Glo Plus ATP luminescence, 45 min; Potency, µM (series often up to 76.8 µM), for the others: top-dose activity, negative = inhibition, most hits filed as inhibitors; 0.12% of 410,000 active; AID 624173, 2012; further: potency means the concentration at half of the fitted maximal effect; on the % scale 0 is the no-effect control and ±100 the full control effect; nearly all actives have a fitted effect of over 50% in size
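TbPYK + substrate in 50 mM TEA pH 7.2, 100 mM KCl, 10 mM MgCl2, 0.05% BSA, 0.01% Tween-20; cpd pinned; ADP 130 uM final; 45 min RT; Kinase-Glo Plus 10 min; luminescence endpoint.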
RE007 growth inh = qHTS Assay for Inhibitors of the HIV-1 protein Vpr. S. pombe RE007 Vpr strain, BacTiter-Glo ATP luminescence, 24 h. Potency, µM (doses to about 92.2 µM), for the others: at the highest dose activity change, negative = less growth, usual class: inhibitors. 0.21% of 360,000 active. AID 651644, 2012; active means well fitted falling curve with a large enough effect; inconclusive means small, poorly fitted or top-dose-only effect; inactive means no such curve, though single readings can be large or run the other way; further: potency means the concentration at half of the fitted maximal effect; on the % scale 0 is the no-effect control and ±100 the full control effect; nearly all actives have a fitted effect of over 50% in size
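Fission yeast strain RE007, carrying one chromosomally integrated HIV-1 vpr copy, was seeded at OD 0.01 in PMG+AL medium with 23 nL pinned compound. After 24 h at 30 °C and 99% humidity, viability was read by BacTiter-Glo luminescence.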
FBPA Giardia inh = qHTS Assay for Inhibitors of Fructose-1,6-bisphosphate Aldolase from Giardia Lamblia; A8B2U2; purified Giardia FBPA; Potency, µM (highest dose often 59.6 µM), inactives show at the highest dose activity, negative = inhibition, most hits filed as inhibitors; 0.71% of 290,000 active; further: potency means the concentration at half of the fitted maximal effect; on the % scale 0 is the no-effect control and ±100 the full control effect; nearly all actives have a fitted effect of over 55% in size
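Giardia FBPA (40 nM reagent) was preincubated 10 min at RT with compound (up to 57.5 uM final), then substrate plus GAPDH/TPI/NAD/arsenate coupling system with diaphorase/resazurin was added; resorufin fluorescence (525/598 nm) was read after 20 min.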
An asterisk follows results filed as active. Many of the other results were omitted from the sample, so hits are more common in it than they were. Unless noted, the call rests on the fitted dose curve; in most records, active means well fitted curve in the direction sought with a large enough effect; inconclusive means small, poorly fitted or top-dose-only effect, or another doubt; inactive means no such curve, though single readings can be large; an effect the other way counts as inactive or inconclusive.

For Cc1c(Cl)cccc1NS(=O)(=O)c1ccc(NS(=O)(=O)c2ccc3c(c2)OCCO3)cc1 the results were TbPYK inhibitor -4%.
CCOC(=O)C1CCC(CN(Cc2ccc(Cl)cc2)S(=O)(=O)c2cc(Cl)cc(Cl)c2)CC1 (configuration not stated) was read as TbPYK inhibitor -6%.
Cc1cc(C(=O)COC(=O)CCC(=O)c2ccc3c(c2)OCCO3)c(C)n1Cc1ccco1 was read as Shiga inhibitor 31, Cycloheximide cs 12, LmPK inh 0%, TbPYK inhibitor 2%, RE007 growth inh 5% and FBPA Giardia inh 1%.
O=C(Cc1cccs1)NCc1ccc(F)cc1 was read as Shiga inhibitor 34, Cycloheximide cs 22*, LmPK inh 3%, TbPYK inhibitor 11%, RE007 growth inh 25% and FBPA Giardia inh 5%.
Screening COC(=O)c1cnc(SCC(=O)c2ccccc2)n1C returned Shiga inhibitor 100*, Cycloheximide cs 43*, LmPK inh inconclusive, TbPYK inhibitor -21% and FBPA Giardia inh 6%.
Screening C=C1CC2C3C=C(C)C4=CC(=O)CCC4(C)C3CCC2(C)[C@@]1(OC(C)=O)C(C)=O (some centres not stated) returned TbPYK inhibitor 2%.
`CCOc1ccc(-c2nnc(-c3ccncc3)o2)cc1` gave Shiga inhibitor 126, Cycloheximide cs 50*, LmPK inh -10%, TbPYK inhibitor -11%, RE007 growth inh inconclusive and FBPA Giardia inh -4%.
Screening COc1ccc(-c2nsc(NC(=O)COc3ccc(C)c(C)c3)n2)cc1 returned TbPYK inhibitor 1%.
Cc1nc(-c2ccccc2)sc1-c1ccnn1C was read as Shiga inhibitor 81*, Cycloheximide cs 35*, LmPK inh -6%, TbPYK inhibitor -5%, RE007 growth inh -24% and FBPA Giardia inh -10%.
Screening CCC(=O)N(Cc1ccco1)c1nc(C(=O)Nc2ccc(Cl)cc2)c(C)s1 returned Shiga inhibitor 54*, Cycloheximide cs 33*, LmPK inh 0%, TbPYK inhibitor -12%, RE007 growth inh -4% and FBPA Giardia inh -7%.
For O=C(Nc1nnc(S(=O)(=O)N2CCOCC2)s1)c1ccccc1F the results were Shiga inhibitor 15, Cycloheximide cs 17*, LmPK inh -4%, TbPYK inhibitor 1% and RE007 growth inh -21%.
Cc1ccc2nc(-c3cccc(NC(=O)c4ccc(Br)o4)c3)oc2c1 was read as TbPYK inhibitor -2%.
`N#C/C(=C\c1cc(O)c(O)c(O)c1)C(N)=O` gave Shiga inhibitor -8, Cycloheximide cs -2, LmPK inh 4%, TbPYK inhibitor inconclusive, RE007 growth inh 1% and FBPA Giardia inh 5µM*.
CCc1ccc(C(=O)NNC(=O)C2CC(=O)N(c3ccc4c(c3)OCCO4)C2)cc1 (configuration not stated) was read as TbPYK inhibitor -2% and RE007 growth inh -2%.
`COc1cc(NC(=O)c2ccccc2Cl)ccc1NC(=O)c1ccco1` gave Shiga inhibitor 59, Cycloheximide cs 41*, LmPK inh 4%, TbPYK inhibitor 5%, RE007 growth inh -21% and FBPA Giardia inh 0%.
`O=C1CCCN=C(Nc2ccc(F)c(Cl)c2)S1` gave Shiga inhibitor 54*, Cycloheximide cs 12, LmPK inh -7%, TbPYK inhibitor -9%, RE007 growth inh -10% and FBPA Giardia inh 1%.
Screening CN(C)CCCNC(=O)OC1CC2CC1[C@H]1CCCCN1C2=O (some centres not stated) returned TbPYK inhibitor 0% and RE007 growth inh -11%.

Bioassay records (PubChem)
